Measured values: PubChem BioAssay (NCI)
Values joined by “and” are separate entries in the source; they are usually repeats but may differ in a detail not shown here. Identical values can stand only once. Compounds without any hit were thinned out: in the full panel of roughly 83,000, 20% have a hit.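 Values shown are percent growth following 48 h exposure of cells in 96-well plates to a single concentration of compound; below 10 was considered active.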 Active and inactive are the calls of the source.

Key:
Experiment in all cases: NCI-60 one-dose screen, 48 h (100 = growth as untreated, 0 = no growth, -100 = all killed)
Settings in all cases: 10 µM unless noted
[1] = tested on: T-47D breast
[2] = tested on: BT-549 breast
[3] = tested on: MDA-MB-435 melanoma
[4] = tested on: SW-620 colon
[5] = tested on: MCF7 breast
[6] = tested on: HCT-116 colon
[7] = tested on: HCC-2998 colon
[8] = tested on: KM12 colon

Measured: growth

CN1CCN(c2ccc3nc(-c4c(N)c5c(F)cccc5[nH]c4=O)[nH]c3c2)CC1
-66% (active) and 49.3% (inactive): [2]
inactive: [1] 71.6% and 64.4% | [3] 26.6% and 16.1% | [4] 14.3% and 15.8% | [5] 14.8% and 14.7% | [7] 38.2% and 44.8% | [8] 12.8% and 13.7%
19.1% (inactive) and 3.86% (active): [6]

COc1ccc2ccccc2c1/C=N/N1CCCCC1
inactive: [1] 94.2% | [2] 102% | [3] 99.1% | [4] 103% | [5] 84% | [6] 102% | [7] 109% | [8] 108%

CCOc1ccc2nc3cc(N)ccc3c(N)c2c1
active: [1] 7.14% and -4.55%
35.7% (inactive) and -3.05% (active): [2]
inactive: [3] 91.7% and 98.2% | [4] 46.1% and 50% | [5] 16.8% | [6] 46.4% and 29.6% | [7] 45.3% and 46.1% | [8] 45.1% and 31.5%

Cc1cc(O)c2c(c1)C(=O)c1cc(O)cc(O)c1C2=O
inactive: [1] 65% and 73.4% | [2] 84.5% and 88.1% | [3] 76.8% and 83.6% | [4] 100% and 97.3% | [5] 98.4% and 95.1% | [6] 92.9% and 97.5% | [7] 95% and 108% | [8] 98.1% and 91.9%

OCc1ccccn1
inactive: [1] 107% | [2] 103% | [3] 103% | [4] 104% | [5] 95.3% | [6] 104% | [7] 109% | [8] 110%

Nc1nc(SC/C=C/CCl)c2[nH]cnc2n1
inactive: [1] 108% and 92.9% | [2] 103% and 126% | [3] 105% and 101% | [4] 105% and 106% | [5] 125% and 85.4% | [6] 104% and 105% | [7] 101% and 103% | [8] 107% and 111%

CC(=O)Oc1cc(C(=O)O)cc(OC(C)=O)c1OC(C)=O
inactive: [1] 101% and 98.5% | [2] 110% and 102% | [3] 116% and 106% | [4] 103% and 107% | [5] 102% and 93% | [6] 100% and 90.3% | [7] 102% and 100% | [8] 112% and 106%

C#CCN(C)Cc1ccccc1
inactive: [1] 96.9% and 99.3% | [2] 94.6% and 141% | [3] 107% and 98.3% | [4] 104% and 103% | [5] 118% and 95.9% | [6] 99.6% and 86.9% | [7] 103% and 97.7% | [8] 109% and 102%

CCOC(=O)c1c(C)oc(C)c(C(=O)OCC)c1=O
inactive: [1] 99.1% and 87.7% | [2] 79.4% and 100% | [3] 111% and 108% | [4] 104% and 98.3% | [5] 97.7% and 97.4% | [6] 97% and 97.3% | [7] 102% | [8] 114% and 117%

Cn1c(=O)n(-c2ccc(C(C)(C)C#N)cc2)c2c3cc(-c4cnc5ccccc5c4)ccc3ncc21
active: [1] -12.2% and -4.13% | [2] -8.12% and -14.5% | [3] 2.94% and 5.92% | [4] 8% and 3.15% | [5] 4.64% and -3.88% | [7] 1.76% and 7.09% | [8] 3.33% and -9.75%
inactive: [6] 16.8% and 13%

CCN(CC)CCCC(C)Nc1cnc(C(=O)Nc2cc(F)cc3cccnc23)cn1 (centres undefined)
active: [5] 2.31% and -37.5% | [6] 9.52% and -66.7%
inactive: [7] 66.7% and 14.1%
75.3% (inactive) and -92.3% (active): [8]
14.3% (inactive) and -49.5% (active): [1]
25.5% (inactive) and 3.24% (active): [3]
77.4% (inactive) and -40.1% (active): [2]
24.3% (inactive) and -78.8% (active): [4]

CC1=NN(c2ccccc2)C(=O)C1C(=O)c1ccccc1 (centres undefined)
inactive: [1] 86.9% | [2] 103% | [3] 104% | [4] 101% | [5] 86% | [6] 98.3% | [7] 90.5% | [8] 93.2%

O=C(/C=C/c1ccccn1)c1ccccc1O
inactive: [1] 68.7% and 66% | [2] 112% | [3] 58.2% and 75.2% | [4] 46.1% and 73.8% | [5] 37.9% and 37.4% | [6] 44.6% | [8] 40.4% and 48.2%
9.46% (active) and 97.3% (inactive): [7]

O=C1NC(=O)C2(CCc3ccccc32)N1 (centres undefined)
inactive: [1] 92.8% and 94.4% | [2] 115% and 98.1% | [3] 107% and 129% | [4] 117% | [5] 92.9% and 110% | [6] 113% and 96.3% | [7] 103% | [8] 100% and 109%

CCCCCn1sc(=O)n(Cc2ccc(CNC(=O)C(C)c3ccc(CC(C)C)cc3)cc2)c1=O (centres undefined)
105% (inactive) and -64.3% (active): [7]
87.6% (inactive) and -73.1% (active): [4]
99.1% (inactive) and -82.4% (active): [2]
93.2% (inactive) and -43.1% (active): [5]
86.4% (inactive) and -44.8% (active): [1]
103% (inactive) and -82.6% (active): [6]
98.1% (inactive) and -61.5% (active): [3]
88.7% (inactive) and -14.3% (active): [8]

Nc1cc2c(cc1N)-c1ccccc1C2
inactive: [1] 80.8% and 79.5% | [2] 64.1% and 75.5% | [3] 91.6% and 94.1% | [4] 108% and 100% | [5] 81.2% and 95% | [6] 98.8% and 100% | [7] 102% and 90.1% | [8] 90% and 97.1%

CC(=O)c1ccccc1O
inactive: [1] 107% and 81.2% and 103% | [2] 95.9% and 110% and 91.1% | [3] 105% and 111% and 109% | [4] 103% and 105% and 113% | [5] 102% and 94% and 101% | [6] 97.8% and 92.6% and 101% | [7] 99.7% and 102% and 97.2% | [8] 103% and 100% and 110%

CC1=C(/C=C/C(C)=C/C=C/C(C)=C/C(=O)O)C(C)(C)CCC1
inactive: [1] 63.4% and 86.2% and 77.1% | [2] 100% and 84.9% and 99.2% | [3] 92.3% and 90.7% and 107% | [4] 111% and 106% and 116% | [5] 68.6% and 67.4% and 73.2% | [6] 83% and 98.7% and 89.6% | [7] 108% and 111% and 105% | [8] 94.7% and 105% and 102%
